Data taken from PubChem BioAssay (NCI).
Compounds without any hit were thinned out: in the full panel of roughly 79,000, 15% have a hit. Values without a mark were called inactive. Rule as the data show it: active = growth inhibition above about 70%; inactive = the rest. Where a SMILES comes first, the peptide text is derived from it. [ ]: non-standard residue; d: D form. The star is where a group is joined. Ac5c = NC1(C(=O)O)CCCC1; Cbz = O=C(OCc1ccccc1)*

Experiment: NCI Yeast Anticancer Drug Screen. Data for the bub3 strain (AID 167)
Conditions: S. cerevisiae bub3 mutant strain, at 50.0 µM, stronger effect = higher value
Method in brief: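 Inhibition values come from growth of compound-treated mutant yeast normalised to vehicle-treated controls.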
Work on CC(=O)CC(=O)Nc1cccc(C)c1 yielded a growth inhibition of 16.2%. Work on CCC(C)CN1C(=O)NC(C)(Cc2ccccc2)C1=O (stereo not given) yielded a growth inhibition of 7.85%. For Cc1ccc(C(=O)Nc2ccc(S(=O)(=O)O)c3cc(S(=O)(=O)O)cc(S(=O)(=O)O)c23)cc1N, the growth inhibition was -13.2%. In the case of O=C(O)c1ccncc1C(=O)c1csc2ccccc12, the growth inhibition is reported as 30.4%. With COc1ccc(/C=C/C(C)=O)c(OC)c1 the growth inhibition was 0.05%. CS1(=O)=NC(=O)C(N2C(=O)c3ccccc3C2=O)CC1 (stereo not given) showed a growth inhibition of 13.2%. BrC1CC2CCCCC2CC1Br (stereo not given) gave a growth inhibition of 8.8%. Work on Nc1nc(Cl)c2nc(Cl)n(C3OC(CO)C(O)C3O)c2n1 (stereo not given) yielded a growth inhibition of 4.5%. Nc1nc(-c2cc(-c3ccco3)nc(N)n2)cc(-c2ccco2)n1 gave a growth inhibition of -35.6%. For COC(=O)C(/C(=N/NC(N)=O)C(=O)Nc1c(C)cccc1C(C)(C)C)c1nc2ccc(Cl)cc2[nH]c1=O (stereo not given), the growth inhibition was -11.2%. Cc1ccc(Nc2nc(C)c(C(=O)CC(=O)C(=O)Nc3c(C)cccc3C(C)(C)C)s2)cc1 gave a growth inhibition of -1.05%. With Clc1nc2ccccc2s1 the growth inhibition was -21.1%. Compound O=C(O)/C(=C(\CO)c1ccccc1)c1ccccc1 has a growth inhibition of 3.25%. Compound CCCCC(=O)CCC(=O)O has a growth inhibition of 9.7%. For O=C(O)CSc1ccn(Cc2ccccc2)c1, the growth inhibition was -56.8%. In the case of O=C(O)CNC(=O)C1(NC(=O)CNC(=O)OCc2ccccc2)CCCC1 (Cbz-Gly-[Ac5c]-Gly-OH), the growth inhibition is reported as -5.05%. Compound O=c1c2ccccc2n2c(-c3ccc(O)cc3)nnc2n1-c1ccccc1 has a growth inhibition of 1.5%. In the case of COc1ccccc1/C=C1\C(=O)N(C(=O)Cc2ccccc2)N=C1C, the growth inhibition is reported as -3.85%. CCOC(=O)/C(O)=C(/C=N\C(=S)Nc1ccccc1Cl)C(=O)OCC showed a growth inhibition of -26.2%. Work on O=C1CC[C@H](NC(=O)Cc2ccccc2)C(=O)N1 yielded a growth inhibition of -11.9%. With CN(C)C(=S)/N=c1\ss/c(=N\C(=S)N(C)C)n1-c1ccc2c(c1)OCO2 the growth inhibition was -16.9%. COC(=O)C1Cc2ccccc2C1=O (stereo not given) gave a growth inhibition of -11.8%. For CCCCCCSCCO, the growth inhibition was -30.9%. For Cc1nc(N=C(N)N)nc2ccccc12, the growth inhibition was 2.65%. For CCOC(=O)c1[nH]n(-c2ccccc2)c(=O)c1/C=N/C(=S)Nc1c(CC)cccc1CC, the growth inhibition was -8.25%. With CC1=C(O[Si](C(C)C)(C(C)C)C(C)C)C2CC1(OS(=O)(=O)C(F)(F)F)[C@H]1C(=O)N(c3ccccc3)C(=O)[C@@H]21 (stereo not given in full) the growth inhibition was 5.2%. For CC1SC2(C(=O)Nc3ccccc32)N(c2ccc(Cl)cc2)C1=O (stereo not given), the growth inhibition was 60.5%. Compound O=C(NCCN1CCOCC1)c1ccc(C(=O)NCCN2CCOCC2)cc1 has a growth inhibition of 1.6%. CC(=O)OCC1OC(OCC(OC(C)=O)C(OC(C)=O)C(OC(C)=O)c2cnn(-c3ccccc3)n2)C(OC(C)=O)C(OC(C)=O)C1OC(C)=O (stereo not given) showed a growth inhibition of 12.4%. Nc1nc(CCC(=O)O)cs1 gave a growth inhibition of -1.45%. Nc1ncnc2c1ncn2C1CCN(CCO)C1=O (stereo not given) showed a growth inhibition of -5.2%. In the case of COC(=N)c1nnn(-c2ccccc2)n1, the growth inhibition is reported as 2.05%. With Cc1ccc(C(=O)Cc2ccccc2)cc1 the growth inhibition was -1.85%. Compound CCC1(CC)C(=O)N(C(=O)c2ccc(C)cc2)N(C(=O)c2ccc(C)cc2)C1=O has a growth inhibition of 2.8%. With O=c1[nH]nc(Cc2ccccc2)n1/N=C\c1ccccc1 the growth inhibition was -16.1%. In the case of CCOC(=O)c1c(C)c2c(n1C)CC/C(=C\N1CCN(c3ccccc3)CC1)C2=O, the growth inhibition is reported as 2.25%. In the case of COc1ccc(NS(=O)(=O)c2ccc(NCc3c4ccccc4nc4ccccc34)cc2)nn1, the growth inhibition is reported as -0.45%. For O=C(Nc1ccccc1[N+](=O)[O-])OCc1ccccc1, the growth inhibition was 1.6%. With CC1(C)C(N)C(C)(C)C1N (stereo not given) the growth inhibition was 17.1%. Work on O=C1CN(N2CCOCC2)CC(=O)N2CCCCN12 yielded a growth inhibition of 10.4%.
